This is part of a sample that, as a whole, favours compounds with a hit. Of some 83,000 tested, about 20% had one in any assay.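 The test compound was applied at a single concentration to cells in 96-well plates for 48 hours, and percent growth was recorded.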 A number with no mark means an inactive call. Calls of active or inactive are those of the source. Rule for the calls: active = growth percent below 10; inactive = the rest.
Columns and labels:
Test in all cases: NCI-60 one-dose screen, 48 h (100 = growth as untreated, 0 = no growth, -100 = all killed)
Conditions in all cases: 10 µM unless noted
HCT-15 colon = system: HCT-15 colon
HT29 colon = system: HT29 colon
SNB-75 CNS = system: SNB-75 CNS
U251 CNS = system: U251 CNS
PC-3 prostate = system: PC-3 prostate
SK-MEL-5 melanoma = system: SK-MEL-5 melanoma
UACC-62 melanoma = system: UACC-62 melanoma
LOX IMVI melanoma = system: LOX IMVI melanoma
SK-MEL-28 melanoma = system: SK-MEL-28 melanoma
SK-MEL-2 melanoma = system: SK-MEL-2 melanoma
EKVX NSCLC = system: EKVX NSCLC
SN12C renal = system: SN12C renal
UO-31 renal = system: UO-31 renal
TK-10 renal = system: TK-10 renal
ACHN renal = system: ACHN renal
CAKI-1 renal = system: CAKI-1 renal
A498 renal = system: A498 renal
CCRF-CEM leukemia = system: CCRF-CEM leukemia
MOLT-4 leukemia = system: MOLT-4 leukemia
SNB-19 CNS = system: SNB-19 CNS

| SMILES | growth (HCT-15 colon) | growth (HT29 colon) | growth (SNB-75 CNS) [%] | growth (U251 CNS) | growth (PC-3 prostate) [%] | growth (SK-MEL-5 melanoma) | growth (UACC-62 melanoma) [%] | growth (LOX IMVI melanoma) [%] | growth (SK-MEL-28 melanoma) [%] | growth (SK-MEL-2 melanoma) [%] | growth (EKVX NSCLC) [%] | growth (SN12C renal) [%] | growth (UO-31 renal) [%] | growth (TK-10 renal) [%] | growth (ACHN renal) [%] | growth (CAKI-1 renal) [%] | growth (A498 renal) | growth (CCRF-CEM leukemia) | growth (MOLT-4 leukemia) | growth (SNB-19 CNS) [%] |
| --- | --- | --- | --- | --- | --- | --- | --- | --- | --- | --- | --- | --- | --- | --- | --- | --- | --- | --- | --- | --- |
| O=c1cc(CP(=O)(O)O)c2cc(O)c(-c3ccccc3)cc2o1 | 101% | 108% | 83.8 | 100% | 98.6 | 98.1% | 97.8 | 99.5 | 104 | 107 | 89 | 98.2 | 88.2 | 106 | 98.4 | 93 | 109% | 93.6% | 99.2% |  |
| CCOC(=O)/C(=C(/C)NCC(C)C)c1cc(O)c(O)c2c(C)cc(=O)[nH]c12 | 29.8% | 111% | 78.2 | 46.8% | 34.3 | 43.2% | 66.8 | 38.1 | 71 | 69.1 | 89.3 | 42.9 | 59.3 | 77.7 | 47.8 | 51.4 | 79.2% | 11.2% | 10.5% |  |
| O=c1cc(C(F)(F)F)c2cc(-c3cc4ccccc4c(=O)o3)c(O)cc2o1 | 90.3% | 106% | 76.1 | 65.7% | 68.5 | 24.9% | 21.9 | 72.8 | 69.6 | 46.1 | 89.5 |  | 58.5 | 103 | 74.1 | 76.5 | 72% | 53.9% | 58.5% |  |
| c1ccc(Nc2nc3c(s2)CCc2c[nH]cc2-3)nc1 | 102% | 100% | 88.7 | 89.6% | 70.4 | 83.5% | 92.1 | 82.7 | 110 | 99.2 | 75.3 | 106 | 59.4 |  | 92.3 | 97.3 | 81% | 9.72% (active) | 64.7% |  |
| O=C(C[C@]1(O)C(=O)Nc2ccc(Br)cc21)c1ccco1 | 105% | 101% | 96.1 | 100% | 92.6 | 93.3% | 90.7 | 89.9 | 117 | 94.5 | 107 | 90 | 75.4 | 125 | 109 | 93.4 | 103% | 104% | 102% |  |
| O=c1oc2ccccc2cc1-c1nn(-c2ccccc2)cc1-c1nn[nH]n1 | 100% | 104% | 76.2 | 104% | 91.5 | 102% |  | 89 | 107 | 104 | 99.4 |  | 78.4 |  | 99.9 | 87.6 | 95.1% | 104% | 99% |  |
| Cc1ccc(S(=O)(=O)N2CCCN(c3nc(-c4ccccc4)nc4nc(-c5ccccc5)oc34)CC2)cc1 | 114% | 120% | 105 | 104% | 96.3 | 98.9% | 101 | 95.4 | 108 | 103 | 112 | 97.6 | 76.8 | 103 | 103 | 93.2 | 106% | 106% | 95% |  |
| COc1cc(N2C(=O)[C@H](Cl)C2c2ccc(SC)cc2)cc(OC)c1OC (stereo partly specified) | 4.62% (active) | 1.22% (active) | 73.9 | 7.72% (active) | 22.1 | -34.3% (active) | 29.5 | 20.3 | 65.7 | 44.6 | 28.6 | 31.8 | 40.6 | 49.1 | 30.3 | 24.3 | -7.35% (active) | 11.4% | 7.86% (active) |  |
| Cc1c2ncccc2nc2[nH]c3ccc(OCCN(C)C)cc3c12 | 15.7% | 5.4% (active) | 63 | 20.3% | 12.1 | 47% | 35.2 | 18 | 78.5 | 33.7 | 49.2 | 13.9 | 19.1 | 31 | 10.6 | 63.3 | 79.9% | 6.43% (active) | 9.61% (active) |  |
| CCOC(=O)c1[nH]cc2c1CCc1sc(Nc3ccccn3)nc1-2 | 67.2% | 77% | 82.2 | 69% | 56.7 | 63.5% | 86.5 | 81.7 | 103 | 84.8 | 58.4 | 91.8 | 70.2 | 116 | 76.6 | 82.3 | 62.2% | -2.37% (active) |  |  |
| O=C(/C=C/c1ccccc1)c1ccc(-n2cc(CN3CCN(c4cc5c(cc4F)c(=O)c(C(=O)O)cn5C4CC4)CC3)nn2)cc1 | 91.6% |  | 72.3 | 42.2% | 79.3 | 77.6% | 73.8 | 36.2 | 88.2 | 96.8 | 94 | 45.8 | 62.5 | 83.3 | 93.5 | 61.4 | 52.2% | 64.9% | 84.1% | 72 |
| O=C1O[C@@H](c2ccccc2Cl)[C@@H]2c3cc4c(cc3CCN12)OCO4 | 101% |  | 91.7 | 86% | 87.7 | 96.6% |  | 99.5 | 118 | 91.7 | 101 | 103 | 74.6 | 89.1 | 105 | 105 | 82.8% | 105% | 90.5% | 99.4 |

From PubChem BioAssay (NCI)
